# Where a name gives a salt, the structure may show the parent alone. In all, about 1,300 compounds went through this assay and about 40 (3%) showed activity. Only a selection was taken, and actives are over-represented in it overall. Unmarked numbers belong to inactive results.
# Test system: Plasmodium falciparum NF54/iGP1_RE9H ulg8 stage V gametocytes
# Test: gametocyte viability (luciferase signal relative to DMSO control) (% of DMSO control); higher = less gametocytocidal activity, active = 50 or less
# Conditions: exposure time: 72 h
# In short: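 NF54/iGP1_RE9Hulg8 stage V gametocytes (day 12; ~2.5% gametocytemia, 3% hematocrit) were incubated with compounds at 10 µM or 1 µM final, in one well each, for 72 h at 37 °C in medium with 0.5% Albumax II. Luminescence after D-luciferin addition was read on an IVIS Lumina II. Viability refers to the mean of plate DMSO vehicle wells.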
Compound,gametocyte viability (concentration: 1 µM),gametocyte viability (concentration: 10 µM)
NCCc1cc[nH]n1 [Betazole hydrochloride],94.2,94.2
C[N+]1(C)CCC(=C(c2ccccc2)c2ccccc2)CC1 [Diphemanil methylsulfate],87,83
Cc1scc2c1N(C(=O)CN1CCN(C)CC1)c1ccccc1NC2=O [Telenzepine dihydrochloride],97.8,96.3
CC(C)NC(=N)NC(=N)Nc1ccc(Cl)cc1 [Proguanil hydrochloride],100,106
COc1ccc2[nH]c([S+]([O-])Cc3ncc(C)c(OC)c3C)nc2n1 (stereo not given) [Tenatoprazole],90.8,79.8
CC(C)(C#N)c1cc(Cn2cncn2)cc(C(C)(C)C#N)c1 [Anastrozole],77.6,45.8 (active)
CC(C)NC[C@@H](O)COc1cccc2ccccc12 [(R)-Propranolol hydrochloride],93.4,89
CN(C)CCN(Cc1ccc(Cl)cc1)c1ccccn1 [Chloropyramine hydrochloride],87.4,90.3
CN(C)CCc1c[nH]c2ccc(Cn3cncn3)cc12 [Rizatriptan benzoate],84.2,84
CN(C)CCN1C(=O)c2ccccc2N(C)c2ccccc21 [Dibenzepine hydrochloride],84.8,91.3
C#Cc1cccc(Nc2ncnc3cc(OCCOC)c(OCCOC)cc23)c1 [Erlotinib],70.7,37.2 (active)
CC1(C)O[C@@H]2C[C@H]3[C@@H]4C[C@H](F)C5=CC(=O)C=C[C@]5(C)[C@H]4[C@@H](O)C[C@]3(C)[C@]2(C(=O)CO)O1 [Flunisolide],87.5,88.9
COc1ccc(CN(CCN(C)C)c2ccccn2)cc1 [Pyrilamine maleate],90.9,100
CSc1ccc2c(c1)C(N1CCN(C)CC1)Cc1ccccc1S2 (stereo not given) [Methiothepin maleate],86.1,75.3
Cc1c(F)c(N2CCNC(C)C2)cc2c1c(=O)c(C(=O)O)cn2C1CC1 (stereo not given) [Grepafloxacin],93.9,95.3
OCCN1CCN(CC/C=C2/c3ccccc3Sc3ccc(Cl)cc32)CC1 [Zuclopenthixol hydrochloride],100,95.8
CN/C(=N\CCSCc1nc[nH]c1C)NC#N [Cimetidine],100,94.5
C=C1C[C@H]2[C@@H]3C=C(C)C4=CC(=O)CC[C@]4(C)[C@H]3CC[C@]2(C)[C@@]1(OC(C)=O)C(C)=O [Melengestrol acetate],85.4,87.2
C[C@]12CCC(=O)C=C1C=C[C@@H]1[C@@H]2CC[C@@]2(C)[C@H]1CC[C@@]21CCC(=O)O1 [Canrenone],80,83.7
CCOC(=O)O[C@]1(C(=O)COC(=O)CC)CC[C@H]2[C@@H]3CCC4=CC(=O)C=C[C@]4(C)[C@H]3[C@@H](O)C[C@@]21C [Prednicarbate],91.7,90.6
C#C[C@]1(O)CC[C@H]2[C@@H]3CCC4=C(CCC(=O)C4)[C@H]3CC[C@@]21C [Norethynodrel],83.2,68.7
CCN(CC)CCCC(C)Nc1ccnc2cc(Cl)ccc12 (stereo not drawn) [Chloroquine diphosphate],82.8,86.8
CC(C)c1nc(CN(C)C(=O)N[C@H](C(=O)N[C@@H](Cc2ccccc2)C[C@H](O)[C@H](Cc2ccccc2)NC(=O)OCc2cncs2)C(C)C)cs1 [Ritonavir],66.4,36.5 (active)
NNC(=O)c1ccncc1 [Isoniazid],80.8,83.4
C[C@]12CC[C@@H]3c4ccc(O)cc4C[C@@H](CCCCCCCCC[S+]([O-])CCCC(F)(F)C(F)(F)F)[C@H]3[C@@H]1CC[C@@H]2O (stereo not given in full) [Fulvestrant],90.3,84.7
